# In ChEMBL document CHEMBL1961873, “Compounds: GSK PKIS; Assays: Nanosyn kinase panel” (2012):
# Key:
# [1] = target: Mitogen-activated protein kinase kinase kinase kinase 4 (Homo sapiens) (UniProt O95819); settings: at 1 µM;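 also: reported figure is an averaged inhibition value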
# [2] = target: Dual specificity mitogen-activated protein kinase kinase 1 (Homo sapiens) (UniProt Q02750); settings: at 0.1 µM
# [3] = target: Dual specificity mitogen-activated protein kinase kinase 1 (Homo sapiens) (UniProt Q02750); settings: at 1 µM
# [4] = target: Misshapen-like kinase 1 (Homo sapiens) (UniProt Q8N4C8); settings: at 0.1 µM
# Misshapen-like kinase 1 (Homo sapiens), sequence (Q8N4C8 whole entry, looked up): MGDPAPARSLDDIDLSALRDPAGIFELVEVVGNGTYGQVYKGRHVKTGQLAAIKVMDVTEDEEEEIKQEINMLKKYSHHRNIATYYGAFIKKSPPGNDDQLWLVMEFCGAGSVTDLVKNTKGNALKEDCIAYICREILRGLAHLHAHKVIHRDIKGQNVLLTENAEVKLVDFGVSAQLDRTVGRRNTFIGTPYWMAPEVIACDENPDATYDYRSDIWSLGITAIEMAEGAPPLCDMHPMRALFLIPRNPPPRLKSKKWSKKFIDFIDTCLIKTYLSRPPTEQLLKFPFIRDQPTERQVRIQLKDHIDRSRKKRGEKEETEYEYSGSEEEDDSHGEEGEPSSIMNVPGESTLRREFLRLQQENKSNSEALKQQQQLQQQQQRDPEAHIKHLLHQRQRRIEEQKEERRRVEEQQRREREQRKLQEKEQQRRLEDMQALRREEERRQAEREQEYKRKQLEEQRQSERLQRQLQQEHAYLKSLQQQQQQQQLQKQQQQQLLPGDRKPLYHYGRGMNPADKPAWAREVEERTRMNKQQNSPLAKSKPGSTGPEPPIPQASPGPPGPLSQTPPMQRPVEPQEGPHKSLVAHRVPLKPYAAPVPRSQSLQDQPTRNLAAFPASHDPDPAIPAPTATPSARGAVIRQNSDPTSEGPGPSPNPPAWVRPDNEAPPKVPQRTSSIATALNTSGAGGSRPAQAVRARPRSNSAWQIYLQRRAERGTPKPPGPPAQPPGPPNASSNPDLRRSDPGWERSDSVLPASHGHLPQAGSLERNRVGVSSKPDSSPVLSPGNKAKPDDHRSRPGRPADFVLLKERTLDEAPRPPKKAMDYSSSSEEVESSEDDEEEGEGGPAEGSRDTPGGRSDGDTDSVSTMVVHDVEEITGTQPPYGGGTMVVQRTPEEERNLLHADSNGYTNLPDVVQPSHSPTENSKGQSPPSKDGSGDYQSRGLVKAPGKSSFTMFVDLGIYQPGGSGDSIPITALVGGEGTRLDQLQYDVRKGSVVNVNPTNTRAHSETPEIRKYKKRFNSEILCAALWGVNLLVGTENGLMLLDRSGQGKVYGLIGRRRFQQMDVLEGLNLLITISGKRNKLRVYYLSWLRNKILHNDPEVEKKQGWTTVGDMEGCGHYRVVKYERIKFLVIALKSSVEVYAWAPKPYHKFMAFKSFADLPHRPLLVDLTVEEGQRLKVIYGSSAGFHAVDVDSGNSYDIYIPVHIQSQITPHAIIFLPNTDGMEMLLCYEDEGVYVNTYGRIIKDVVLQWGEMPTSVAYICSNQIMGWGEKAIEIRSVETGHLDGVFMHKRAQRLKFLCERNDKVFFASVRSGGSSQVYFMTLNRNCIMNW
# [5] = target: Misshapen-like kinase 1 (Homo sapiens) (UniProt Q8N4C8); settings: at 1 µM
# [6] = target: T1, Serine/threonine-protein kinase 4 (Homo sapiens) (UniProt Q13043); settings: at 0.1 µM
# T1 sequence (whole entry): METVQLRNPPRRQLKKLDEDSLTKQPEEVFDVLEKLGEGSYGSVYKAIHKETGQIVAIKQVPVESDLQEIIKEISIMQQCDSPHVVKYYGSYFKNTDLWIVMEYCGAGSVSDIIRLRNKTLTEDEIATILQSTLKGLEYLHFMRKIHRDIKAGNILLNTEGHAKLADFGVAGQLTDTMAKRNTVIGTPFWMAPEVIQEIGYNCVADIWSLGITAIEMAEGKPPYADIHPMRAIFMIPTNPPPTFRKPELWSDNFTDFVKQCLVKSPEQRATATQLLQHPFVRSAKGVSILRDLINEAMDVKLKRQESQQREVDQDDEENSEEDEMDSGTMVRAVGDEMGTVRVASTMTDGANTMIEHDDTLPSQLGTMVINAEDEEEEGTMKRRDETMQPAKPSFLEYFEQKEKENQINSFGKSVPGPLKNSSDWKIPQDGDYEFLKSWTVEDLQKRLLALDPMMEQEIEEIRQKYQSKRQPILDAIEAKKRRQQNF
# [7] = target: T1, Serine/threonine-protein kinase 4 (Homo sapiens); settings: at 1 µM
# [8] = target: T2, Serine/threonine-protein kinase 3 (Homo sapiens) (UniProt Q13188); settings: at 0.1 µM
# T2 sequence (whole entry): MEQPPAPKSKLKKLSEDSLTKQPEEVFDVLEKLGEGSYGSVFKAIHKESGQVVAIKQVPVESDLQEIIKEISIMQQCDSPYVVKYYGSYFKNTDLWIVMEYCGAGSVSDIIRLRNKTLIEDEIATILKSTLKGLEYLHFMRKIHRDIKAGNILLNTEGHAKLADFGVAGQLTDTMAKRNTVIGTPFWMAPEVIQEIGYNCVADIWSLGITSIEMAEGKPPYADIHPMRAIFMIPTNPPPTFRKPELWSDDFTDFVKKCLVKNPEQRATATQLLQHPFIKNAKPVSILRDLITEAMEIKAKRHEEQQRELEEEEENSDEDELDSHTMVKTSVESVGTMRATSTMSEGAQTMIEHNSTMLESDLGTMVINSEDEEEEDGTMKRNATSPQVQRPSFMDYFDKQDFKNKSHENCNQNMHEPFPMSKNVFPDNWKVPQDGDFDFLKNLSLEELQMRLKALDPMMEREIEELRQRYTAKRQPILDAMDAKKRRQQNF
# [9] = target: T2, Serine/threonine-protein kinase 3 (Homo sapiens); settings: at 1 µM
# [10] = target: Serine/threonine-protein kinase 26 (Homo sapiens) (UniProt Q9P289); settings: at 0.1 µM
# Serine/threonine-protein kinase 26 (Homo sapiens), sequence (Q9P289 2-416 limits assumed): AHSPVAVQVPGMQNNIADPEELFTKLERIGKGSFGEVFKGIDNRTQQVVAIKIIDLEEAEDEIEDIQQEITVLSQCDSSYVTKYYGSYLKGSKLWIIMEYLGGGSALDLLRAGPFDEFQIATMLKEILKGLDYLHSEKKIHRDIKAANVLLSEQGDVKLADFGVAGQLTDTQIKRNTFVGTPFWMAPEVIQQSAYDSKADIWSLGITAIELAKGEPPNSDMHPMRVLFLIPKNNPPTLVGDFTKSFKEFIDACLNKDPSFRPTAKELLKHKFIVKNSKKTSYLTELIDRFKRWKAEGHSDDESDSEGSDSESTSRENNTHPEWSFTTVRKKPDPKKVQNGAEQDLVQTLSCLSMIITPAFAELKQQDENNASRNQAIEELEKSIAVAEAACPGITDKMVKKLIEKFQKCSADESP
# [11] = target: Serine/threonine-protein kinase 26 (Homo sapiens) (UniProt Q9P289); settings: at 1 µM
# [12] = target: Serine/threonine-protein kinase PAK 1 (Homo sapiens) (UniProt Q13153); settings: at 0.1 µM
# Serine/threonine-protein kinase PAK 1 (Homo sapiens), sequence (Q13153 whole entry): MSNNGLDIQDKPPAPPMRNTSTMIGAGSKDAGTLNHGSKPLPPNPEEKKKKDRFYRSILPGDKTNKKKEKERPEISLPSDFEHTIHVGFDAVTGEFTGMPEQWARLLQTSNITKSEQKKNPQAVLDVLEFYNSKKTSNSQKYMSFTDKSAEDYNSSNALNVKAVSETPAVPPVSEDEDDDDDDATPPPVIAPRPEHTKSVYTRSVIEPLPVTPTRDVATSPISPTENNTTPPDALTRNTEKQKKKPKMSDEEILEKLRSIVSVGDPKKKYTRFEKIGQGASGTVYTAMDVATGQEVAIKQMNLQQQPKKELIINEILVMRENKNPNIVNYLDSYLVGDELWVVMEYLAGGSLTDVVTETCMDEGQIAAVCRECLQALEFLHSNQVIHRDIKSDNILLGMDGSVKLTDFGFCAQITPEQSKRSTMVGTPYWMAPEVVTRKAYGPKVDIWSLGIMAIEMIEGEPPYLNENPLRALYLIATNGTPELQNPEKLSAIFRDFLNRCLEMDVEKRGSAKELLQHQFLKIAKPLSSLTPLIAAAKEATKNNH
# [13] = target: Serine/threonine-protein kinase PAK 1 (Homo sapiens) (UniProt Q13153); settings: at 1 µM
# [14] = target: Serine/threonine-protein kinase PAK 2 (Homo sapiens) (UniProt Q13177); settings: at 0.1 µM
# [15] = target: Serine/threonine-protein kinase PAK 2 (Homo sapiens) (UniProt Q13177); settings: at 1 µM
# [16] = target: Serine/threonine-protein kinase PAK 3 (Homo sapiens) (UniProt O75914); settings: at 0.1 µM
# [17] = target: Serine/threonine-protein kinase PAK 3 (Homo sapiens) (UniProt O75914); settings: at 1 µM
# [18] = target: Serine/threonine-protein kinase PAK 5 (Homo sapiens) (UniProt Q9P286); settings: at 0.1 µM
# [19] = target: Serine/threonine-protein kinase PAK 5 (Homo sapiens) (UniProt Q9P286); settings: at 1 µM
# [20] = target: Serine/threonine-protein kinase PAK 6 (Homo sapiens) (UniProt Q9NQU5); settings: at 0.1 µM;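 also: mean PAK6 inhibition reported from the GSK PKIS screen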
# Serine/threonine-protein kinase PAK 6 (Homo sapiens), sequence (Q9NQU5 whole entry, looked up): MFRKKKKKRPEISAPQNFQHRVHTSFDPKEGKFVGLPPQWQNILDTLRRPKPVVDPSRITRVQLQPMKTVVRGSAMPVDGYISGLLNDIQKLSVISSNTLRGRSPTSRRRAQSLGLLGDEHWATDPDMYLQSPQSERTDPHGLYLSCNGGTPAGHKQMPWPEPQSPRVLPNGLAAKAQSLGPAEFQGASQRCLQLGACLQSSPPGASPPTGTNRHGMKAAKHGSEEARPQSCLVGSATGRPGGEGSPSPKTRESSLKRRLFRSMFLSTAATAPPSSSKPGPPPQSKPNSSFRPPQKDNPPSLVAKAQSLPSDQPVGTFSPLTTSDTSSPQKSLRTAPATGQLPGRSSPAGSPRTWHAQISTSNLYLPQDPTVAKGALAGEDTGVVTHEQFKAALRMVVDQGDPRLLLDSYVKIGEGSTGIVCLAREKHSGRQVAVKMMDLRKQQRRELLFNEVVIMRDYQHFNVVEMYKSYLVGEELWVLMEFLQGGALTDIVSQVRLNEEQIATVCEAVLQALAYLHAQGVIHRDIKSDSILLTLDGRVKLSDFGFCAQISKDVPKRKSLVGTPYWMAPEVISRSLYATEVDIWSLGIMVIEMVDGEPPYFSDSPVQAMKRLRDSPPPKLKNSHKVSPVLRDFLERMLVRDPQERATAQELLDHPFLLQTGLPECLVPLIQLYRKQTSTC
# Dual specificity mitogen-activated protein kinase kinase 1 (Homo sapiens), sequence (Q02750 whole entry): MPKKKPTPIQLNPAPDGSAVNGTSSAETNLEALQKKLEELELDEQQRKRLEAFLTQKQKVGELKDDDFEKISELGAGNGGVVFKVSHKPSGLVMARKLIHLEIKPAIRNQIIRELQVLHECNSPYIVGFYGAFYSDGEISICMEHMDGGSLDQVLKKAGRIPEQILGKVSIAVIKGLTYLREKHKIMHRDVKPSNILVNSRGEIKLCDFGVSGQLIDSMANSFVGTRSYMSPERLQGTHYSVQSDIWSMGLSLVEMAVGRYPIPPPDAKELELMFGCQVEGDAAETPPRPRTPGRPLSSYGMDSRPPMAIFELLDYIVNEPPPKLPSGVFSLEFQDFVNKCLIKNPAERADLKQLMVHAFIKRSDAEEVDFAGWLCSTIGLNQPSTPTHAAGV
# Mitogen-activated protein kinase kinase kinase kinase 4 (Homo sapiens), sequence (O95819 2-1239 limits assumed): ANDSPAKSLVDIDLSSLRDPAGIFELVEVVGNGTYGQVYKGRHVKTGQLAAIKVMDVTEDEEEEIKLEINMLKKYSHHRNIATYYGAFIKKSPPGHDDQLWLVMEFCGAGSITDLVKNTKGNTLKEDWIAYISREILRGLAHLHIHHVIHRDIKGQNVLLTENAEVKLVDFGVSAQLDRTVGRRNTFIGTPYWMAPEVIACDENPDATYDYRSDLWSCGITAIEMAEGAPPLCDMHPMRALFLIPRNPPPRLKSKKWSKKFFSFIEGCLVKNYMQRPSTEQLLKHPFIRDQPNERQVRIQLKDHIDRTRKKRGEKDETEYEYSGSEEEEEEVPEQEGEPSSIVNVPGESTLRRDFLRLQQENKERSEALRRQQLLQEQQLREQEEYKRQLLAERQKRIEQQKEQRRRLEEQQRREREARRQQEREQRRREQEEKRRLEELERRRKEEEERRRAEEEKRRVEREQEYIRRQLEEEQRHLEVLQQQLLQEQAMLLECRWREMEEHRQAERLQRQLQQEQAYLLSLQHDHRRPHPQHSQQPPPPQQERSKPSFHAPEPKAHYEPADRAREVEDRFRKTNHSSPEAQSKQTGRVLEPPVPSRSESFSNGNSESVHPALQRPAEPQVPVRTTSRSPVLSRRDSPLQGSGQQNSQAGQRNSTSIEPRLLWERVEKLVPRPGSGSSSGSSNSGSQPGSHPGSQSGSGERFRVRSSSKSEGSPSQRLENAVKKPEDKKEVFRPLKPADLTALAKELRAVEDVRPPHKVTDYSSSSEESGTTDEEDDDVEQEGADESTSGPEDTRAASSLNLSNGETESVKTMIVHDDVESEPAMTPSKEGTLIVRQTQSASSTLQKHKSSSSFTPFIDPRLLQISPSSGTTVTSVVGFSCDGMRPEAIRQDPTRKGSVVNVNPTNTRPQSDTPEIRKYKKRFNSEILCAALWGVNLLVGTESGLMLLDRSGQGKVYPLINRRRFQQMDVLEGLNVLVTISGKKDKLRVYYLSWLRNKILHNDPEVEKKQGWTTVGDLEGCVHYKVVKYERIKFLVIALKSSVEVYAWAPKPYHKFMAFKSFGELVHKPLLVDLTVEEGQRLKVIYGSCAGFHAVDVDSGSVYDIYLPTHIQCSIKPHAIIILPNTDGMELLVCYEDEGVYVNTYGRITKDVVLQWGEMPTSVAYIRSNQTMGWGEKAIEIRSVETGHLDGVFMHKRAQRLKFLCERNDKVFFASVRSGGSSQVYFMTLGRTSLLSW
Compound,inhibition [1],inhibition [2],inhibition [3],inhibition [4],inhibition [5],inhibition [6],inhibition [7],inhibition [8],inhibition [9],inhibition [10],inhibition [11],inhibition [12],inhibition [13],inhibition [14],inhibition [15],inhibition [16],inhibition [17],inhibition [18],inhibition [19],inhibition [20]
O=C(Nc1n[nH]c2cc(-c3ccc(F)cc3)ccc12)C1CC1,70.1%,3.48%,3.42%,16.2%,56%,2.34%,4.72%,2.91%,4.55%,-1.43%,-1.27%,5.64%,5.57%,1.33%,0.78%,3.25%,3.1%,4.4%,-1.87%,2.33%
NC(=O)c1sc(-n2cnc3ccc(C(F)(F)F)cc32)cc1OCc1ccccc1Br,10.4%,4.95%,5.45%,4.02%,11%,2.27%,3.83%,3.43%,4.74%,-0.65%,0.41%,5.7%,7.84%,0.77%,1.46%,3.71%,3.48%,1.98%,3.21%,-5.11%
COc1ccc2c(-c3ccnc(Nc4cccc(OC(F)(F)F)c4)n3)cnn2n1,11.5%,6.37%,6.2%,5.92%,10.5%,8.73%,9.62%,9.08%,9.55%,-1.2%,-3.1%,8.76%,7.47%,4.37%,2.6%,5.69%,5.05%,8.06%,5.84%,5.76%
Fc1ccc(-c2nn3ccccc3c2-c2ccncc2)cc1,38.3%,1.23%,2.3%,4.74%,22.3%,0.01%,0.15%,0.09%,0.63%,-1.27%,2.42%,3.29%,1.62%,-0.13%,-0.1%,1.29%,1.75%,-0.38%,-4.35%,4.75%
Cc1ccc2c(-c3ccnc(Nc4ccccc4)n3)c(-c3ccc(F)cc3)nn2n1,62.1%,4.55%,10.8%,9.04%,50.7%,6.19%,5.86%,8.21%,5.67%,-1.05%,0%,3.46%,6.67%,2.41%,1.9%,3.55%,4.22%,8.15%,2.93%,1.48%
Nc1ncc(-c2cccc(S(N)(=O)=O)c2)c2scc(-c3ccc(F)c(Cl)c3)c12,92.6%,3.89%,6.87%,70.9%,91.6%,4.66%,6.44%,7.02%,6.15%,-0.08%,2.44%,3.95%,5.65%,3.24%,1.78%,5.21%,3.51%,4.11%,3.74%,-2.3%
